Source: PubChem BioAssay (National Center for Advancing Translational Sciences (NCATS))
In the library only some 2.3% were active in any assay of this set; here they are far more common.
15-hLO inh: blocks human 15-lipoxygenase activity; P16050; purified 15hLO-1, xylenol orange hydroperoxide absorbance; Potency, µM (highest dose often 57.1 µM), for the others: top-dose activity change, negative = inhibition, usual class: inhibitors; 74,000 compounds, 1.4% hits; AID 887; also: potency is read from the fitted curve at half-maximal effect; % is scaled to controls: 0 for no effect and ±100 for the full control effect; nearly all actives have a fitted effect of over 55% in size
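Inhibition is scored from a chromogenic endpoint. After 15 min enzyme-compound contact, arachidonic acid (50 uM final) reacts 6 min with 40 nM 15hLO-1 at room temperature, then Fe-XO reagent is added for 30 min and absorbance ratio recorded.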
15-hLO-2 inh: 15-hLO-2 (ALOX15B) enzyme inhibition; O15296; purified 15hLO-2, xylenol orange hydroperoxide absorbance; Potency, µM (highest dose often 57.1 µM), without a hit: at the highest dose activity change, negative = inhibition, actives largely listed as inhibitors; 110,000 compounds, 0.56% hits; AID 881; also: potency is read from the fitted curve at half-maximal effect; % is scaled to controls: 0 for no effect and ±100 for the full control effect; nearly all actives have a fitted effect of over 60% in size
Target sequence (O15296 whole entry, looked up): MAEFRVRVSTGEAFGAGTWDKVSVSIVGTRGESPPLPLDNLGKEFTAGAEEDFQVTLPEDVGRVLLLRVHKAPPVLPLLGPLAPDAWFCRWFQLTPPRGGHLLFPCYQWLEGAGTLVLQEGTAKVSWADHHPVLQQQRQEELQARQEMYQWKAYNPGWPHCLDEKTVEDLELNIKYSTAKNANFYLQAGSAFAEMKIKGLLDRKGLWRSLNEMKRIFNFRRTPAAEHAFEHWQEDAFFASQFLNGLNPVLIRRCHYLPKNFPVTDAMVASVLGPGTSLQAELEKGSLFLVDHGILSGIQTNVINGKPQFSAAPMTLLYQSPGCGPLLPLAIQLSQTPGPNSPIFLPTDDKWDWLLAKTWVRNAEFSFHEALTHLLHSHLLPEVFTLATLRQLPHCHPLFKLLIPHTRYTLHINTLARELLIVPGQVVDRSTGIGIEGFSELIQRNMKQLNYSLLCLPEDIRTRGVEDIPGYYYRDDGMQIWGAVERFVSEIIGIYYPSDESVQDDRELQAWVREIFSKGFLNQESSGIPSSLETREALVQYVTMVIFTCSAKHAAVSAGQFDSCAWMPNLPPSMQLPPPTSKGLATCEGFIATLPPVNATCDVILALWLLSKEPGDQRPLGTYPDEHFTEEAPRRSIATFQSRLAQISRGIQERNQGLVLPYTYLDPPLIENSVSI
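Read-out: hydroperoxide product oxidises ferrous iron, measured as xylenol orange complex via the 573-to-405 nm absorbance ratio after 30 min. Reaction: 50 nM enzyme, 15 min compound preincubation, 45 uM arachidonic acid, 90 min RT, Hepes pH 7.5 with Triton X-100.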
GFP derepression: derepresses silenced GFP locus in mouse C127i cells; mouse C127i GFP locus derepression, cytometry, 30 h; Potency, µM (highest dose often 46.1 µM), for the others: at the highest dose GFP derepression (activation); 68,000 compounds, 0.09% hits; AID 597; also: % of control where 0% means no effect
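Read-out is the number of GFP-positive cells, scored as fluorescent objects 20 to 120 um wide, reflecting derepression of a silenced CMV-GFP reporter in murine C127i cells after 30 h compound exposure at 37 C.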
Tau filament bind: tau filament binding; recombinant tau filaments, thioflavin S fluorescence, 15 h; filaments grown with octadecylsulfate alongside compound; AID 596; P10636; 71,000 compounds, 2% hits; Potency, µM (top dose mostly 57.1 µM), for the others: at the top dose activity change, negative = inhibition;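 also: potency is read from the fitted curve at half-maximal effect; % is scaled to controls: 0 for no effect and ±100 for the full control effect; actives lower thioflavin S fluorescence by blocking filaments or displacing dye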
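Quantitative HTS: thioflavine S signal from ODS-induced tau filaments, excited at 450 nm, emission 510 nm. Conditions: 1 uM tau, 30 uM ODS, 15 h at 37 C, pH 7.4.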
HBB splice mod: modulators of hemoglobin beta chain splicing. HBB splicing reporter cell assay, activation; EGFP reporter with mutant IVS2-654 intron; response scale: normalised to 500 nM splice-correcting PNA. Potency, µM (doses to about 46.1 µM), for the others: top-dose activation, hits mostly activators. 65,000 compounds, 0.06% hits. AID 925; also: potency is read from the fitted curve at half-maximal effect; 0% is about no effect
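HeLa cells stably expressing EGFP interrupted by mutant beta-globin intron 2 (IVS2-654), 500/well in 2% FCS. Treated with compound for 2 days at 37C. Splicing correction scored as total well GFP intensity (488 nm excitation, 500-520 nm emission); 500 nM antisense PNA served as control.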
Ub-GFP proteasome: proteasome inhibitors stabilizing ubiquitin-GFP reporter; Ubiquitin-GFP reporter cells, proteasome inhibition, GFP fluorescence; response scale: untreated = 0%, 10 µM MG-132 = 100%; Potency, µM (series often up to 45.9 µM), for inactives: top-dose activation (GFP accumulation), usual class: activators; 67,000 tested, under 10 active; active = well fitted activation curve with a large enough effect, not every such curve was filed as active; inconclusive = small, poorly fitted or top-dose-only effect, or another doubt; inactive = no such curve, though single readings can be large or run the other way; also: potency is read from the fitted curve at half-maximal effect
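Proteasome blockade was scored as a rise in GFP-expressing U2OS cells carrying a ubiquitin(G76V)-GFP construct, imaged after 4 hr compound treatment at 37 °C across a 46 uM–2.9 nM series.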
The depositor's hits bear a star; i = inactive; u = inconclusive; x = not tested or not shown; ! = not confirmed by another sample; [ ] = remark or other dose. Unless noted, calls follow the shape of the dose curve; as a rule, active = well fitted curve in the direction sought with a large enough effect; inconclusive = small, poorly fitted or top-dose-only effect, or another doubt; inactive = no such curve, though single readings can be large; an effect the other way counts as inactive or inconclusive.

SMILES	15-hLO inh	15-hLO-2 inh	GFP derepression	Tau filament bind	HBB splice mod	Ub-GFP proteasome
Cc1cccc(NS(=O)(=O)c2ccc(Cl)c(C(=O)O)c2)c1	-5%	x	x	x	x	x
Nc1cc(S(=O)(=O)O)ccc1O	-3%	0%	x	12%	3%	x
COc1ccc2c3c(cccc13)N(C)N=C2C	x	2.5µM*	x	x	x	x
Cc1ccc(O)c(N=Nc2ccccc2)n1	13µM*	u	0%	u	-2%	2%
Cc1nn2cc(-c3ccc(N)cc3)nc2s1	-3%	-1%	1%	16µM*	x	4%
O=C1c2ccccc2C(=O)N1Cc1ccco1	3%	-1%	3%	0%	1%	7%
Brc1ccc2[nH]c3nc(SCCN4CCOCC4)nnc3c2c1	-11%	x	0%	13µM*	-1%	6%
COc1ccc(N2CCN(c3nc(=S)n(-c4ccccc4)c(C)c3C(C)=O)CC2)cc1	16µM*	-4%	-3%	5µM*	1%	6%
CN(C)c1ccc(C(=C2C=CC(=[N+](C)C)C=C2)c2ccccc2)cc1	32µM*!	5µM*	-3%[9.22 µM]	0.2µM*!	2%[9.22 µM]	4%[9.17 µM]
CC1=CC(=C2C(=O)c3ccccc3C2=O)C=C(C)N1Cc1ccco1	-18%	-24%	4%	32µM*	0%	-4%
CN(C)CN1CSC(=S)N(CN(C)C)C1	u	3%[11.4 µM]	0%[9.22 µM]	-10%[11.4 µM]	1%[9.22 µM]	-5%[9.17 µM]
O=C(O)/C(=C\c1ccccc1)Cc1ccccc1	17%[11.4 µM]	1%[11.4 µM]	-2%[9.22 µM]	-7%[11.4 µM]	3%[9.22 µM]	0%[9.17 µM]
COc1ccc(/C=C/N(CCc2ccc(OC)c(OC)c2)C(=O)C(F)(F)F)cc1	3%[11.4 µM]	x	x	x	2%[9.22 µM]	x
CN1CCN(c2ncc3nc(-c4ccc(Cl)cc4)c(=O)n(Cc4cccs4)c3n2)CC1	4%	10%	2%[9.22 µM]	2µM*	1%	0%
Cc1cc(=O)oc2c1ccc1oc(/C(=N/O)c3ccccc3)c(C)c12	7.9µM*	u	-3%	94%	-2%	-10%
CC(=O)N1CCC2(CCCN(c3ccccn3)C2)CC1	-12%	-2%	2%[9.22 µM]	6%	3%	-3%
CCN(CC)CCN1C(=O)c2oc3ccccc3c(=O)c2C1c1cccc(Br)c1 (centres undefined)	3%	13%	4%	25µM*	-1%[57.5 µM]	0%
O=C(O)c1oc(C(=O)O)c(C(=O)O)c1C(=O)O	4%[11.4 µM]	-1%[11.4 µM]	2%[9.22 µM]	2%[11.4 µM]	1%[9.22 µM]	-4%[9.17 µM]
Cc1ccccc1/C=C\C1=NCCN1	-10%	-7%	-2%	1%	-1%	-2%
C[N+](C)(CCCOc1ccccc1)c1ccccc1	-2%[25.6 µM]	-1%[25.6 µM]	5%[20.6 µM]	4%[25.6 µM]	0%[20.6 µM]	4%[20.5 µM]
O=c1c(-c2ccccc2)nc2cnc(N3CCNCC3)nc2n1-c1ccccc1	0.32µM*	32%	5%[9.22 µM]	4%	-1%	2%
C[Si](C)(c1ccc(C(=O)O)cc1)c1ccc(C(=O)O)cc1	-29%[11.4 µM]	14%[11.4 µM]	-2%[9.22 µM]	5%[11.4 µM]	0%[9.22 µM]	0%[9.17 µM]
COc1cccc(-c2ccc3ncnc(NCCc4c[nH]c5ccc(OC)cc45)c3c2)c1	-2%	41%	6%[9.22 µM]	97%	0%	-2%
O=C1N/C(=N/Nc2ccccc2)S/C1=C\c1ccccc1	x	3.2µM*	x	x	x	x
CC(C)(C)c1ccccc1OCCCCCNCCO	-15%	42%	-2%	10µM*	0%[9.22 µM]	-11%
SMILES	15-hLO inh	15-hLO-2 inh	GFP derepression	Tau filament bind	HBB splice mod	Ub-GFP proteasome
CCCCOCCCn1c(-c2ccco2)nc2nc3ccccc3nc21	u	-22%	2%	2µM*	u	1%
Cc1nc(Nc2ccccc2)c2nc(-c3ccccc3)n(CCN3CCOCC3)c2n1	20µM*	36%	x	14%	0%	9%
N#Cc1nc(N2CCCCC2)nc(N2CCOCC2)n1	8%	-15%	0%	2.5µM*	1%	1%
COc1ccc(Cn2nnnc2C(c2cccs2)N2CCN(c3ccccc3)CC2)cc1 (centres undefined)	3%	0%	2%	4%	0%[57.5 µM]	-8%
CC/C(=C(\c1ccccc1)c1ccc(OCCN(C)C)cc1)c1ccc(O)cc1	-17%	9%	x	-10%	0%	x
N#CC(C(=O)NC1CCCCC1)c1nc2ccccc2nc1N1CCN(c2ccc(F)cc2)CC1 (centres undefined)	11%	-3%	u	384%	u	u
CCOC(=O)/C(C#N)=C1/C=Cc2ccccc2N1CC	-13%	-20%	0%	16µM*	0%	-3%
Cc1c(CN(C)C)c2c(n1C)C(=O)c1ccc(Br)cc1-2	3%	-5%	-1%	2.5µM*	0%	0%
COC(=O)N1CCC2(CCCN(c3ncccn3)C2)CC1	2%	1%	2%[9.22 µM]	6%	4%	-3%
Cc1cc(O)ccc1Nc1nc2ccccc2nc1Nc1ccc(O)cc1C	16µM*	-26%	2%	7.9µM*	2%	11%
CC(=O)Nc1nc2n(n1)C(c1ccc(F)cc1)C=C(c1ccccc1)N2 (centres undefined)	u	-14%	2%	i	-4%[57.5 µM]	4%
Cc1noc(C)c1-c1cc(NCc2cccs2)ncn1	2%	-3%	-5%[9.22 µM]	-3%	-1%	-5%
C=C(CO)[C@H]1Cc2c(ccc3c(=O)c4c(oc23)COc2cc(OC)c(OC)cc2-4)O1	x	x	2%[9.22 µM]	32µM*	x	3%
CC[C@H]1CN(C)[C@H]2Cc3c([nH]c4ccccc34)C(=O)C[C@H]1[C@H]2C(=O)OC	8%[11.4 µM]	-4%[11.4 µM]	-3%[9.22 µM]	-3%[11.4 µM]	3%[9.22 µM]	2%[9.17 µM]
O=C1c2ccccc2C(=O)c2c(O)c(O)cc(O)c21	5µM*	-8%	x	x	x	x
Oc1ccc(N=Cc2ccc(-c3cccs3)s2)cc1	4µM*	u	-2%	u	1%[0.0738 µM]	14%[9.17 µM]
Cc1ccsc1C1C=C(c2cccc(Br)c2)Nc2ncnn21 (centres undefined)	16µM*	-5%	0%	308%	-1%	2%
Cc1ccccc1OCCCN1C(=O)C(=O)c2cccc(C)c21	u	25µM*	-2%	-10%	0%	-3%
O=C(NCC1CC1)[C@H]1C[C@@H]1[C@H](NP(=O)(c1ccccc1)c1ccccc1)c1ccccc1	x	3%	x	2%	2%	x
